Most compounds without a hit are left out; they make up all but 2.6% or so of the library.
TROY signal inh: inhibitors of TROY-driven NF-kB signaling, primary screen, Q293 LMP1-TROYcd cells, NF-kB luciferase, uHTS. 0.98% of 360,000 active. inhibition, % at 10 µM. Q293 LMP1-TROYcd NF-kB luciferase reporter, 4 h;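 active = compounds whose plate-normalised and pattern-corrected inhibition of the luciferase reporter signal at the single screening dose is 50% or more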
TWEAK-Fn14 inh: inhibitors of TWEAK-Fn14 signaling, primary screen, luciferase reporter cells, uHTS; TWEAK-stimulated Fn14 reporter cells, luciferase luminescence, 8 h; inhibition, % at 10 µM; 2% of 360,000 active; in the data active = inhibition above about 50%
KKLEB tox: cytotoxicity in KKLEB CF airway cells, primary screen, cytotoxicity control for CF NF-kB inhibitor project, cell-based, uHTS, fluorescence assay plates; KKLEB CF airway cells viability, ATPlite luminescence, overnight; active compounds read low; cells stimulated with P. aeruginosa culture filtrate; activity change (cytotoxicity), % at 5 µM; 0.36% of 360,000 active; AID 602141, 2011;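 active = corrected activity change at or below -50% at 5 µM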
CF NFkB inh: inhibitors of PAF-induced NF-kB signaling, primary screen, cell-based, GFP fluorescence, uHTS. AID 588850, 2011. 0.86% of 360,000 active. KKLEB NF-kB-GFP reporter, GFP fluorescence overnight. inhibition, % at 5 µM;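 active = at least 50% inhibition at 5 µM, scaled per plate between neutral and stimulator controls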;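 note: PAF is a Pseudomonas aeruginosa culture filtrate used as stimulus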
LGR2 inh: inhibitors of bursicon-induced LGR2 CRE-luciferase signal, primary screen, cell-based, HEK293, CRE-luciferase reporter, bursicon stimulation; Drosophila bursicon receptor LGR2 (rickets); bursicon-stimulated, 4 h; inhibition, % at 9.99 µM; 0.35% of 380,000 active; AID 720647, 2013;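 active = drop in luminescence signal, shown as inhibition above about 50% in the replicate tests, limit read from the data, passing the limit was not always enough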;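 note: agonist challenge used bursicon conditioned medium at about half maximal strength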
EWS-Fli inh: EWS/Fli-driven NR0B1 reporter inhibitors, primary screen, A673 cells, NR0B1 luciferase, luminescence, MLPCN library. viability-normalised. inhibition, % at 12.6 µM. 0.67% of 350,000 active;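 active = mean inhibition of at least 50% after viability correction, with every replicate also passing that limit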;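 note: firefly luciferase signal divided by Alamar Blue viability fluorescence both relative to DMSO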
DNA binding: DNA binders by acridine orange displacement, dose response, counter-screen for EWS/Fli inhibitor project, biochemical, fluorescence polarization, cherry-pick | shares compounds with EWS-Fli inh | salmon sperm DNA acridine orange fluorescence polarization | AC35, µM (top dose mostly 68 µM) | 2% of 640 active;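 active = fitted curve reaches a 35% signal fall AC35 below twice the sample's top valid tested dose, actives reach about 48 µM in these data; inactive = the rest, including activity in the rising direction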;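 note: lower polarization ratio signals compound binding to DNA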
Of the large screens only hits and unclear results are named; the others gave an inactive call (follow-up assays come after a bar, where shown).

CN(C)CC(=O)Nc1ccc2c(c1)[C@H]1C[C@@H](CC(=O)N(C)C)O[C@H](CO)[C@H]1O2	none (no result: TROY signal inh, TWEAK-Fn14 inh, KKLEB tox, CF NFkB inh)
O=C(C[C@@H]1CC[C@@H]2[C@H](COC[C@H](O)CN2S(=O)(=O)c2ccc(F)cc2)O1)N1CCc2ccccc2C1	none (no result: TROY signal inh, TWEAK-Fn14 inh, KKLEB tox, CF NFkB inh)
O=C(C[C@@H]1C[C@H]2c3cc(NC(=O)C4CCOCC4)ccc3O[C@H]2[C@H](CO)O1)NC1CCCC1	none (no result: TROY signal inh, TWEAK-Fn14 inh, KKLEB tox, CF NFkB inh)
Cc1cnc2c(c1)C(=O)c1ccccc1-2	none
COCC(=O)Nc1ccc2c(c1)C(=O)N(C)C[C@H](OC)[C@@H](C)CN(Cc1ccccc1)[C@H](C)CO2	none (no result: TROY signal inh, TWEAK-Fn14 inh, KKLEB tox, CF NFkB inh)
COc1ccc2cc1Oc1ccc(cc1)C[C@H]1c3c(cc4c(c3Oc3cc5c(cc3OC)CCN(C)[C@@H]5C2)OCO4)CCN1C	none
Nc1nc(=S)c2[nH]cnc2[nH]1	EWS-Fli inh 61.5 | DNA binding inactive
CCCCc1c(-c2ccccc2OC)ncn1Cc1ccccc1	none (no result: TROY signal inh, TWEAK-Fn14 inh, KKLEB tox, CF NFkB inh)
COc1ccc(CN(C)C[C@H]2Oc3ccc(NC(=O)CCCCCC(=O)Nc4ccccc4N)cc3CC(=O)N([C@H](C)CO)C[C@H]2C)cc1	EWS-Fli inh 55.9 (no result: TROY signal inh, TWEAK-Fn14 inh, KKLEB tox, CF NFkB inh) | DNA binding inactive
COc1cc(-c2cnc3c(NC=O)cc(-c4cccc(NC(C)=O)c4)cn23)cc(OC)c1OC	TWEAK-Fn14 inh 60, KKLEB tox -67, CF NFkB inh 84, EWS-Fli inh 62 | DNA binding inactive
CCc1c(C)nc2ccc(Br)cc2c1Cl	none (no result: LGR2 inh, EWS-Fli inh)
N/C(=N\OC(=O)c1ccc(Cl)cc1[N+](=O)[O-])c1ccccn1	none
CCN1C/C(=C/c2ccc(N3CCOCC3)cc2)C(=O)/C(=C/c2ccc(N3CCOCC3)cc2)C1	EWS-Fli inh 70.4 | DNA binding 15.4µM
CCCc1nc2ccc(NC(=O)c3cccs3)cc2c(=O)n1Cc1ccccc1Cl	EWS-Fli inh 60.2 | DNA binding inactive
CC=Cc1ccc2n(c1=O)C[C@@H]1[C@@H](CO)[C@H](C(=O)Nc3ccccc3)[C@H]2N1C(=O)CC1CC1 (mixture of isomers)	none (no result: TROY signal inh, TWEAK-Fn14 inh, KKLEB tox, CF NFkB inh)
CCOc1cc2c3c(c1)C(C)=CC(C)(C)N3C(=O)C2=O	none
C[C@H](CO)N1C[C@H](C)[C@H](CN(C)Cc2ccc(C(=O)Nc3ccccc3N)cc2)Oc2ccc(NC(=O)C3CC3)cc2CC1=O	EWS-Fli inh 64.3 (no result: TROY signal inh, TWEAK-Fn14 inh, KKLEB tox, CF NFkB inh) | DNA binding inactive
N/C(Cc1nc(-c2ccc(F)cc2)cs1)=N\O	EWS-Fli inh 77.2 | DNA binding inactive
C/C=C/c1ccc([C@@H]2[C@@H](C#N)N(S(=O)(=O)c3cccc(F)c3)[C@@H]2CO)cc1	none (no result: TROY signal inh, TWEAK-Fn14 inh, KKLEB tox, CF NFkB inh)
COCC(=O)Nc1ccc2c(c1)C(=O)N(C)[C@H]1CC[C@@H](CC(=O)NCc3ccc(OC)cc3)O[C@H]1CO2	none (no result: TROY signal inh, TWEAK-Fn14 inh, KKLEB tox, CF NFkB inh)
Cc1ccc(N=C2NC(=O)/C(=C\c3cccs3)S2)cc1C	EWS-Fli inh 58.3 | DNA binding inactive
COc1ccccc1CNC(=O)C[C@H]1C[C@@H]2c3cc(NS(C)(=O)=O)ccc3O[C@@H]2[C@@H](CO)O1	none (no result: TROY signal inh, TWEAK-Fn14 inh, KKLEB tox, CF NFkB inh)
FC(F)Oc1ccc(C2=Nn3c(nnc3-c3ccccc3Cl)SC2)cc1OCC1CC1	none
CN1c2ccc(-c3ccc(C#N)cc3)cc2[C@H]2[C@H](CCN2S(=O)(=O)c2cccc(F)c2)[C@@H]1CO	EWS-Fli inh 61 (no result: TROY signal inh, TWEAK-Fn14 inh, KKLEB tox, CF NFkB inh) | DNA binding inactive
